# Structures can show the parent of a compound that is named as a salt.
# Tests used:
# [1] = system: Mel-DCC-11; experiment: cell viability relative to DMSO control (fraction of DMSO control); higher = less cytotoxic, active = 0.5 or less; settings: 1 µM; 120 h
# Summary of the method: (§1)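 Three cell types were screened against 315 approved anti-cancer drugs from TargetMol, acoustically pre-spotted in 384-well plates at 1 µM in duplicate over 120 h: NHEM-hTERT immortalized melanocytes (2500/well), patient-derived Mel-DCC-11 and its resistant subline Mel-DCC-11-R (both 1500/well), all in 40 µl per well. The subline was tested alone and with 8 µM of its selecting drug. Viability, measured by luminescence, was normalised to vehicle controls and averaged across duplicates, with ATPlite 1step as the readout.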
# [2] = system: NHEM-hTERT; experiment: as above; settings: 1 µM; 120 h
# Summary of the method: as §1
Compound,cell viability [1],cell viability [2]
O=C(NC(Cc1cc(=O)[nH]c2ccccc12)C(=O)O)c1ccc(Cl)cc1 (centres undefined) [Rebamipide],1.15 (inactive),1 (inactive)
O.S=c1nc[nH]c2nc[nH]c12 [6-Mercaptopurine monohydrate],0.736 (inactive),0.937 (inactive)
Oc1ccc(/C=C/c2cc(O)cc(O)c2)cc1 [Resveratrol],1.06 (inactive),1 (inactive)
CNC(=O)c1cc(Oc2ccc(NC(=O)Nc3ccc(Cl)c(C(F)(F)F)c3)cc2)ccn1 [Sorafenib],1.46 (inactive),1.02 (inactive)
COC(=O)/C=C/C(=O)OC [Dimethyl fumarate],1.12 (inactive),1.33 (inactive)
C[C@]12CC[C@@H]3c4ccc(O)cc4C[C@@H](CCCCCCCCCS(=O)CCCC(F)(F)C(F)(F)F)[C@H]3[C@@H]1CC[C@@H]2O (some centres undefined) [Fulvestrant],1.05 (inactive),0.817 (inactive)
O=C([O-])CCCc1ccccc1.[Na+] [Sodium Phenylbutyrate],1.12 (inactive),1.1 (inactive)
Clc1ccc(C(c2ccccc2Cl)C(Cl)Cl)cc1 (centres undefined) [Mitotan],0.903 (inactive),0.958 (inactive)
COc1cc([C@@H]2c3cc4c(cc3[C@@H](O[C@@H]3O[C@@H]5CO[C@@H](C)O[C@H]5[C@H](O)[C@H]3O)C3COC(=O)C32)OCO4)cc(OC)c1O (some centres undefined) [Etoposide],1.4 (inactive),0.798 (inactive)
CCC1=C[C@@H]2CN(C1)Cc1c([nH]c3ccccc13)[C@@](C(=O)OC)(c1cc3c(cc1OC)N(C)[C@H]1[C@@](O)(C(=O)OC)[C@H](OC(C)=O)[C@]4(CC)C=CCN5CC[C@]31[C@@H]54)C2.O=C(O)[C@H](O)[C@@H](O)C(=O)O.O=C(O)[C@H](O)[C@@H](O)C(=O)O [Vinorelbine Tartrate],0.78 (inactive),0.644 (inactive)
CC1=C(/C=C/C(C)=C/C=C/C(C)=C/C=C/C=C(C)/C=C/C=C(C)/C=C/C2=C(C)CCCC2(C)C)C(C)(C)CCC1 [Beta-Carotene],0.738 (inactive),0.916 (inactive)
C[C@H](Nc1ncnc2nc[nH]c12)c1cc2cccc(Cl)c2c(=O)n1-c1ccccc1 [Duvelisib],0.965 (inactive),0.912 (inactive)
CN(C)C/C=C/C(=O)Nc1cc2c(Nc3ccc(F)c(Cl)c3)ncnc2cc1O[C@H]1CCOC1.O=C(O)/C=C\C(=O)O.O=C(O)/C=C\C(=O)O [Afatinib Dimaleate],0.711 (inactive),1.13 (inactive)
CNC(=O)c1ccc(N2C(=S)N(c3cnc(C#N)c(C(F)(F)F)c3)C(=O)C23CCC3)cc1F [Apalutamide],1.18 (inactive),1.01 (inactive)
Nc1nc2[nH]nnc2c(=O)[nH]1 [8-Azaguanine],1.68 (inactive),1.08 (inactive)
O=c1c(-c2ccc(O)cc2)coc2cc(O)cc(O)c12 [Genistein],1.04 (inactive),1.1 (inactive)
O=C(Nc1c(Cl)cncc1Cl)c1ccc(OC(F)F)c(OCC2CC2)c1 [Roflumilast],1.34 (inactive),0.841 (inactive)
C[C@@H]1O[C@@H](O[C@H]2[C@H](Oc3cc(O)c4c(c3)O[C@H](c3ccc(O)cc3)CC4=O)O[C@H](CO)[C@@H](O)[C@@H]2O)[C@H](O)[C@H](O)[C@H]1O [Naringin],0.983 (inactive),0.986 (inactive)
CC(O)(P(=O)([O-])O)P(=O)([O-])O.[Na+].[Na+] [Sodium etidronate],0.955 (inactive),0.984 (inactive)
CCNC(=O)[C@@H]1CCCN1C(=O)[C@H](CCCN=C(N)N)NC(=O)[C@H](CC(C)C)NC(=O)[C@@H](CC(C)C)NC(=O)[C@H](Cc1ccc(O)cc1)NC(=O)[C@H](CO)NC(=O)[C@H](Cc1c[nH]c2ccccc12)NC(=O)[C@H](Cc1cnc[nH]1)NC(=O)[C@@H]1CCC(=O)N1 [Leuprorelin Acetate],0.683 (inactive),0.879 (inactive)
Nc1cccc2c1CN(C1CCC(=O)NC1=O)C2=O (centres undefined) [Lenalidomide],0.996 (inactive),0.996 (inactive)
Cc1coc2c1C(=O)C(=O)c1c-2ccc2c(C)cccc12 [Tanshinone I],0.753 (inactive),0.983 (inactive)

# From the supplement of paper PMC12808144
